Source: the antibiotic and cytotoxicity screens of Wong et al. (2023)
The campaign covered roughly 39,000 compounds. About 1,500 (3.8%) were called active. The entries come from a sample that favours actives as a whole.

System: HSkMC (human skeletal muscle cells)
Test: cytotoxicity call (relative viability < 0.9)
Conditions: 10 µM

| SMILES | cytotoxicity call |
| --- | --- |
| C[C@H]1CN([C@@H](C)CO)C(=O)Cc2cc(NC(=O)c3ccncc3)ccc2O[C@@H]1CN(C)S(=O)(=O)c1ccc(Cl)cc1 | inactive |
| Cc1cc(C)c(-c2ccc(NC(=O)[C@H](Cc3ccc(C(=O)NCCS(=O)(=O)O)cc3)c3ccc(-c4ccc(C(C)(C)C)cc4)cc3)cc2)c(C)c1 | active |
| COc1ccccc1C#Cc1ccc2c(c1)O[C@H](CN(C)Cc1cncnc1)[C@@H](C)CN([C@@H](C)CO)S2(=O)=O | inactive |
| CCOC(=O)N(C)C[C@H]1OCc2cn(nn2)CCCC(=O)N([C@@H](C)CO)C[C@@H]1C | inactive |
| C[C@@H]1CN([C@@H](C)CO)C(=O)Cc2cc(NC(=O)Nc3ccc(F)cc3)ccc2O[C@H]1CN(C)Cc1ccc(-c2ccccc2)cc1 | inactive |
| CO[C@H]1C[C@H](O[C@H]2[C@H](C)O[C@@H](O[C@@H]3/C(C)=C/C[C@@H]4C[C@@H](C[C@]5(C=C[C@H](C)[C@@H](C6CCCCC6)O5)O4)OC(=O)[C@@H]4C=C(C)[C@@H](O)[C@H]5OC/C(=C\C=C\[C@@H]3C)[C@]54O)C[C@@H]2OC)O[C@@H](C)[C@@H]1O | inactive |
| C[C@@H]1CN([C@H](C)CO)C(=O)c2cc(NC(=O)Nc3ccc(F)cc3)ccc2O[C@H]1CN(C)Cc1ccc(Cl)c(Cl)c1 | inactive |
| COc1ccc(cc1)CN1C[C@]2(CCN(CC2)C(=O)Nc2cccc(c2)F)c2c([nH]c3cc(ccc23)OC)[C@@H]1CO | inactive |
| O=C(O)Cn1c(=O)n(CC(=O)O)c2ccccc21 | inactive |
| Cc1ccc(OCc2ccc(Cl)cc2)c(C(C)(C)C)c1 | inactive |
| Cc1noc(C)c1NC(=O)Nc1ccc2c(c1)C(=O)N([C@H](C)CO)C[C@H](C)[C@H](CN(C)Cc1ccncc1)OCCCC[C@@H](C)O2 | inactive |
| Cc1ccc(S(=O)(=O)Nc2cccc3c2O[C@@H](CN(C)C(=O)Nc2cccc4ccccc24)[C@H](C)CN([C@@H](C)CO)C3=O)cc1 | inactive |
| C[C@@H]1CCCCO[C@H](CN(C)C(=O)Cc2ccccc2)[C@H](C)CN([C@@H](C)CO)C(=O)c2cc(NC(=O)Cc3ccccc3)ccc2O1 | inactive |
| C[C@H]1[C@H](C)CC[C@]2(C(=O)O[C@@H]3O[C@H](CO[C@@H]4O[C@H](CO)[C@@H](O[C@@H]5O[C@@H](C)[C@H](O)[C@@H](O)[C@H]5O)[C@H](O)[C@H]4O)[C@@H](O)[C@H](O)[C@H]3O)CC[C@]3(C)C(=CC[C@@H]4[C@@]5(C)C[C@@H](O)[C@H](O)[C@@](C)(CO)[C@@H]5[C@H](O)C[C@]43C)[C@H]12 | inactive |
| O=C(CCCCCCC(=O)Nc1ccc([C@H]2O[C@@H](CSc3ccncc3)C[C@H](c3ccccc3)O2)cc1)NO | inactive |
| COc1ccc(NC(=O)N(C)C[C@@H]2Oc3ncc(C#CCN(C)C)cc3C(=O)N([C@H](C)CO)C[C@@H]2C)cc1 | inactive |
| O=C(C[C@@H]1CC[C@@H]2[C@H](COC[C@@H](O)CN2S(=O)(=O)c2cccc(Cl)c2)O1)NCc1ccncn1 | inactive |
| C[C@H](NC(=O)c1c(N)nn2cccnc12)c1cc2cccc(C#Cc3cnn(C)c3)c2c(=O)n1-c1ccccc1 | active |
| Cn1c(=O)c2c(ncn2CC(O)CO)n(C)c1=O (configuration not stated) | inactive |
| C[C@@H]1CCCCO[C@@H](CN(C)Cc2ccc(C(F)(F)F)cc2)[C@H](C)CN([C@@H](C)CO)C(=O)c2cc(NC(=O)Nc3ccc(C(F)(F)F)cc3)ccc2O1 | active |
| C[C@@H]1CCCCO[C@@H](CN(C)C(=O)C2CCCCC2)[C@H](C)CN([C@@H](C)CO)C(=O)c2cc(NC(=O)Nc3ccccc3)ccc2O1 | inactive |

| SMILES | cytotoxicity call |
| --- | --- |
| C[C@H]1CN([C@@H](C)CO)C(=O)Cc2cc(NC(=O)Cn3cnnn3)ccc2O[C@H]1CN(C)Cc1ccccc1 | inactive |
| COc1ccc(NC(=O)N(C)C[C@H]2Oc3ccc(NS(=O)(=O)c4c(C)noc4C)cc3C(=O)N([C@H](C)CO)C[C@H]2C)cc1 | inactive |
| COc1ccc(S(=O)(=O)Nc2ccc3c(c2)C(=O)N([C@H](C)CO)C[C@@H](C)[C@@H](CN(C)Cc2ccc(C(F)(F)F)cc2)OCCCC[C@@H](C)O3)cc1 | active |
| CC(C)=CCC[C@](C)(O[C@@H]1O[C@H](CO[C@@H]2OC[C@@H](O)[C@H](O)[C@H]2O)[C@@H](O)[C@H](O)[C@H]1O)[C@H]1CC[C@]2(C)[C@@H]1[C@H](O)C[C@@H]1[C@@]3(C)CC[C@H](O[C@@H]4O[C@H](CO)[C@@H](O)[C@H](O)[C@H]4O)C(C)(C)[C@@H]3CC[C@]12C | inactive |
| Cc1cc(C)c(NC(=O)CN(CC(=O)O)CC(=O)O)c(C)c1Br | inactive |
| C/C=C/C(=O)N1CCC=CC1=O | inactive |
| C[C@@H]1CN([C@@H](C)CO)C(=O)c2cccc(NS(=O)(=O)c3cn(C)cn3)c2O[C@@H]1CN(C)S(=O)(=O)c1ccc(Cl)cc1 | inactive |
| CC(C)C[C@H](NP(=O)(O)O[C@H]1O[C@@H](C)[C@@H](O)[C@@H](O)[C@@H]1O)C(=O)N[C@H](Cc1c[nH]c2ccccc12)C(=O)O | inactive |
| Cc1noc(C)c1S(=O)(=O)Nc1ccc2c(c1)C(=O)N([C@@H](C)CO)C[C@@H](C)[C@@H](CN(C)CC1CCCCC1)OCCCC[C@H](C)O2 | inactive |
| C[C@H]1CN([C@@H](C)CO)S(=O)(=O)c2ccc(C#Cc3ccccc3F)cc2O[C@@H]1CN(C)C(=O)c1ccc2c(c1)OCO2 | inactive |
| C[C@@H]1CN([C@@H](C)CO)S(=O)(=O)c2ccc(-c3cncnc3)cc2O[C@H]1CN(C)C(=O)C1CCCCC1 | inactive |
| C[C@H]1CN([C@@H](C)CO)C(=O)c2cccc(NC(=O)Nc3cccc4ccccc34)c2O[C@H]1CN(C)C(=O)Nc1cccc2ccccc12 | inactive |
| C=CCC[C@@H](Cc1ccc(F)cc1)C(=O)OC[C@@H](NC(=O)[C@@H](CC=C)CC(=O)N(CCO)Cc1ccccc1)c1ccccc1 | active |
| COc1ccc(S(=O)(=O)N(C)C[C@@H]2OCc3cn(nn3)CCCC(=O)N([C@H](C)CO)C[C@@H]2C)cc1 | inactive |
| C[C@@H]1CN([C@H](C)CO)C(=O)c2ccccc2-c2ccccc2CO[C@@H]1CN(C)C(=O)Nc1cccc(C(F)(F)F)c1 | inactive |
| C/C=C(/C)C(=O)O[C@@H]1[C@H](OC(C)=O)[C@]2(CO)[C@H](O)C[C@]3(C)C(=CC[C@H]4[C@@]5(C)CC[C@H](O[C@@H]6O[C@H](C(=O)O)[C@@H](O[C@@H]7O[C@H](CO)[C@@H](O)[C@H](O)[C@H]7O)[C@H](O)[C@H]6O[C@@H]6O[C@H](CO)[C@@H](O)[C@H](O)[C@H]6O)[C@](C)(CO)[C@@H]5CC[C@]43C)[C@@H]2CC1(C)C | inactive |
| C[C@H]1CN([C@@H](C)CO)C(=O)c2cccc(NC(=O)Nc3ccc(C(F)(F)F)cc3)c2O[C@H]1CN(C)Cc1ccc(Oc2ccccc2)cc1 | active |
| C[C@H](CO)N1C[C@H](C)[C@@H](CN(C)Cc2ccccc2)OCCCC[C@H](C)Oc2ccc(NC(=O)Nc3ccc4c(c3)OCO4)cc2C1=O | inactive |
| Cc1noc(C)c1NC(=O)Nc1ccc2c(c1)C(=O)N([C@H](C)CO)C[C@@H](C)[C@H](CN(C)Cc1ccc(Cl)c(Cl)c1)OCCCC[C@@H](C)O2 | inactive |
| C[C@H](CO)N1C[C@H](C)[C@H](CN(C)S(=O)(=O)c2ccc(C(F)(F)F)cc2)OCc2ccccc2-c2c(n(C)c3ccccc23)C1=O | inactive |
| C[C@@H]1CN([C@@H](C)CO)C(=O)Cc2cc(NC(=O)Nc3cccc4ccccc34)ccc2O[C@H]1CN(C)C(=O)Nc1ccc(C(F)(F)F)cc1 | inactive |

| SMILES | cytotoxicity call |
| --- | --- |
| COC(=O)C[C@H]1CC[C@@H]2[C@H](COC[C@H](O)CN2S(=O)(=O)c2cn(C)cn2)O1 | inactive |
| C[C@@H]1CN([C@@H](C)CO)C(=O)Cc2cc(NC(=O)Nc3ccc4c(c3)OCO4)ccc2O[C@H]1CN(C)Cc1ccc(Oc2ccccc2)cc1 | inactive |
| C[C@H](CO)N1C[C@H](C)[C@@H](CN(C)C(=O)NC2CCCCC2)OCCCC[C@H](C)Oc2ccc(NC(=O)C3CCCCC3)cc2C1=O | inactive |
| C[C@@H]1CCCCO[C@@H](CN(C)Cc2ccc(C(F)(F)F)cc2)[C@@H](C)CN([C@@H](C)CO)C(=O)c2cc(NC(=O)Nc3ccccc3)ccc2O1 | inactive |
| C[C@H](CO)N1C[C@H](C)[C@@H](CN(C)C(=O)Nc2cccc3ccccc23)Oc2c(NS(=O)(=O)c3cccs3)cccc2C1=O | inactive |
| CN(C)[C@@H](CN)c1cccn1C | inactive |
| C[C@@H]1CCCCO[C@H](CN(C)C(=O)Cc2ccccc2)[C@H](C)CN([C@@H](C)CO)C(=O)c2cc(NC(=O)Nc3ccccc3)ccc2O1 | inactive |
| COc1ccc(S(=O)(=O)Nc2ccc3c(c2)C(=O)N([C@@H](C)CO)C[C@@H](C)[C@@H](CN(C)C(=O)Nc2ccccc2)OCCCC[C@@H](C)O3)cc1 | inactive |
| C[C@H]1CN([C@@H](C)CO)C(=O)c2cccc(NS(=O)(=O)c3ccc(F)cc3)c2O[C@@H]1CN(C)S(=O)(=O)c1cn(C)cn1 | inactive |
| NCc1ccc(C(=O)O)cc1 | inactive |
| C[C@@H]1CN([C@@H](C)CO)C(=O)c2cccc(NC(=O)C3CC3)c2O[C@@H]1CN(C)Cc1ccc(C(=O)O)cc1 | inactive |
| COc1ccc(NC(=O)Nc2ccc3c(c2)C(=O)N([C@@H](C)CO)C[C@@H](C)[C@H](CN(C)Cc2ccc(Cl)c(Cl)c2)OCCCC[C@@H](C)O3)cc1 | inactive |
| COc1ccc(NC(=O)Nc2ccc3c(c2)CC(=O)N([C@H](C)CO)C[C@@H](C)[C@@H](CN(C)Cc2ccc(Cl)c(Cl)c2)O3)cc1 | active |
| C[C@@H]1CCCCO[C@@H](CN(C)Cc2ccccc2)[C@H](C)CN([C@H](C)CO)C(=O)c2cc(NC(=O)Nc3ccc(C(F)(F)F)cc3)ccc2O1 | inactive |
| Cc1ccc(S(=O)(=O)N(C)C[C@H]2Oc3c(NC(=O)Nc4ccc(C(F)(F)F)cc4)cccc3C(=O)N([C@H](C)CO)C[C@H]2C)cc1 | active |
| CCCCC(CC)CN1CN(CC(CC)CCCC)CC(C)(N)C1 (configuration not stated) | active |
| C[C@@H]1CN([C@H](C)CO)C(=O)Cc2cc(NS(=O)(=O)c3ccccc3)ccc2O[C@@H]1CN(C)Cc1ccc(-c2ccccc2)cc1 | inactive |
| COc1ccc(S(=O)(=O)N(C)C[C@@H]2Oc3ccc(NS(=O)(=O)c4cn(C)cn4)cc3C(=O)N([C@@H](C)CO)C[C@@H]2C)cc1 | inactive |
| C[C@H](CO)N1C[C@H](C)[C@H](CN(C)Cc2ccc(Oc3ccccc3)cc2)Oc2ccc(NS(=O)(=O)c3ccc(Cl)cc3)cc2CC1=O | active |
| CC(C)NC(=O)N1Cc2cc(C(=O)NC3Cc4ccccc4C3)nc(-c3cccc(-c4cccnc4)c3)c2[C@H]1CCO | active |
